Results filed as inconclusive are left out.
test: qHTS for identification of novel therapeutic agents for treatment of microphthalmiaassociated transcription factor (MiT) renal cell carcinoma (RCC) (AID 1963991); conditions: TFE3-RCC viability, CellTiter-Glo, 48 h; measured here: UOK145 Z-AUC; stronger effect = lower value
Outline: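 Three TFE3-fusion RCC cell lines (UOK109, UOK124, UOK145), 500 cells/well, were exposed to the 1912-compound MIPE 4.0 library for 48 hours at 37 C. Viability was read by CellTiter-Glo luminescence, normalised to DMSO (100%) and empty wells (0%), with 11-concentration curve fits.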

Row | Structure (SMILES) | z-score
1 | COC(=O)C1=C(C)NC(C)=C(C(=O)OCCN2CCN(C(c3ccccc3)c3ccccc3)CC2)C1c1cccc([N+](=O)[O-])c1 (stereo not given) | -0.011
2 | C1Cc2[nH]nc(-c3nn[nH]n3)c2C1 | 0.169
3 | Nc1ncnc2c1c(-c1cnc3[nH]ccc3c1)nn2C1CCCC1 | -1.32
4 | COc1cc(=C2C=c3ccccc3=N2)[nH]c1=Cc1[nH]c(C)cc1C | -0.974
5 | Nc1ccn([C@@H]2CS[C@H](CO)O2)c(=O)n1 | 0.391
6 | O=C(O)Cn1nnc(-c2cc(N3CCC(Oc4cc(F)ccc4Br)CC3)no2)n1 | 1.36
7 | C[C@@]12O[C@@H](C[C@]1(O)CO)n1c3ccccc3c3c4c(c5c6ccccc6n2c5c31)CNC4=O | -1.26
8 | Cn1c(CNc2ccc(C(=N)N)cc2)nc2cc(C(=O)N(CCC(=O)O)c3ccccn3)ccc21 | 1.25
9 | O=C1CCC[C@@H]2[C@H]3CCC[N+]4([O-])CCC[C@@H](CN12)[C@@H]34 (stereo not given in full) | 0.512
10 | N#Cc1c(O)c2c(-c3ccc(-c4ccccc4O)cc3)csc2[nH]c1=O | 0.62
